# Screening results: PubChem, several laboratories
# Most compounds without a hit are left out; they make up all but 4.6% or so of the library.
# PfHsp90 set2 – reduces growth (ATP signal) of yeast expressing P. falciparum Hsp90 | S. cerevisiae expressing PfHsp90, BacTiter-Glo ATP, 48 h; yeast lacking PDR1 and PDR3 efflux regulators | inhibition, % at 9.4 µM | 310,000 compounds, 0.32% hits;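 active = every replicate shows inhibition above about 80%, whatever the replicate mean, limit read from the data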;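 note: 0% = DMSO neutral controls and 100% = 20 µM radicicol positive controls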
# tim10-1 inh – growth inhibitors of tim10-1 mutant yeast | S. cerevisiae tim10-1 ts strain growth, BacTiter-Glo, 24 h | inhibition, % at 20 µM | 330,000 compounds, 2.2% hits | AID 463190;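 active = inhibition of at least 40%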;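 note: mutant grown at 25 °C; 0% = DMSO wells with yeast and 100% = wells holding no yeast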
# TIM10 inh – inhibits growth of TIM10 yeast strain; S. cerevisiae TIM10 strain growth, BacTiter-Glo luminescence, 24 h; inhibition, % at 10 µM; 330,000 compounds, 1.4% hits; AID 463195;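 active = inhibition of 40% or more at the single tested concentration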;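 note: wild-type TIM10 isogenic control strain grown at permissive 25 °C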
# NLRP3 yeast inh – inhibitors of NALP3 inflammasome in yeast | inhibition, % at 10 µM | 330,000 compounds, 0.39% hits | Yeast reconstituted NLRP3/ASC/caspase-1, beta-gal luminescence, 24 h;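 active = inhibition of 50% or more; inactive = inhibition below 50%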;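 note: plate controls were induced DMSO wells for no effect and uninduced yeast grown without galactose for full effect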
# SKKanGAS inh – SKKanGAS growth inhibition; S. pyogenes SKKanGAS, kanamycin growth, BacTiter-Glo, 6 h; inhibition, % at 7.5 µM; 300,000 compounds, 1.3% hits; AID 1662;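 active = mean replicate score, as percent of positive control median, at least 50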;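 note: strain carries kanamycin resistance gene driven by streptokinase promoter and grows in 40 µg/ml kanamycin; loss of luminescence reflects streptokinase promoter inhibition or plain growth inhibition; 0% = median of DMSO wells and 100% = positive control at its reference dose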
# tim23-1 inh – tim23-1 yeast growth inhibition | S. cerevisiae tim23-1 growth, BacTiter-Glo luminescence, 24 h | inhibition, % at 20 µM | 330,000 compounds, 1.3% hits;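 active = growth inhibition of the mutant yeast at or above 50%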;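 note: temperature-sensitive mutant grown at 25 °C; plate controls were DMSO-treated mutant yeast for no effect and medium wells lacking yeast for full effect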
# tim23-1 confirm – tim23-1 yeast growth inhibition, confirmed | shares compounds with tim23-1 inh | S. cerevisiae tim23-1 growth, BacTiter-Glo luminescence, 24 h | inhibition, % at 20 µM | 4,400 compounds, 83% hits | AID 463218;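 active = inhibition above about 39% in either of two replicate wells at 20 µM, limit read from the data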;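 note: temperature-sensitive tim23-1 mutant grown at 25 °C; 0% = DMSO wells with yeast and 100% = medium wells without yeast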
# An asterisk follows results filed as active; ? = inconclusive; nt = no result given.
SMILES,PfHsp90 set2,tim10-1 inh,TIM10 inh,NLRP3 yeast inh,SKKanGAS inh,tim23-1 inh,tim23-1 confirm
C=CCc1ccccc1OCC(=O)N/N=C/c1ccc(OC(C)=O)cc1OC(C)=O,1.9,20.0,36.0,21.7,14.2,62.6*,54.6*
CC(=O)Nc1ccc(C2CC(c3ccc(Cl)cc3)=NN2c2ccccc2)cc1 (stereo unspecified),-8.5,38.3,22.6,-11.0,26.2,63.1*,41.5*
CCOC(=O)c1c(-c2ccc(C)o2)csc1NC(=O)CN1CCOCC1,-16.6,17.2,18.5,17.6,-6.4,0.5,nt
COc1ccccc1OCC(=O)Nc1ccccc1C(=O)N1CCCCC1,-0.9,14.4,14.1,13.2,40.0,25.5,nt
Cc1[nH]nc(N=CC2=C(O)CC(c3ccco3)CC2=O)c1-c1ccc(Cl)cc1 (stereo unspecified),3.1,25.4,21.2,2.8,13.5,27.0,nt
CCCOc1ccc(-c2cnc(N)s2)cc1,3.8,14.4,12.5,20.7,-11.8,10.9,nt
CCN(CC)c1nc(-c2ccccc2)nc2ccccc12,1.0,26.9,32.1,18.2,-2.7,51.3*,42.6*
O=C1C=C(c2ccc3[nH]ccc3c2)C[C@@H](c2ccc(F)cc2)C1,-51.3,38.8,24.6,4.2,nt,53.0*,50.5*
COc1cc2cnc(-c3ccccc3)cc2cc1OC,11.8,-7.8,7.7,46.5,nt,51.7*,44.5*
Cc1ccc(C(=O)NC2=NCCS2)cc1Cl,7.0,-21.3,15.3,22.2,-5.4,55.1*,46.8*
Cc1ccc2oc(C(Cl)(Cl)Cl)cc(=O)c2c1,nt,37.9,29.8,23.7,1.2,74.8*,76.4*
CCc1ccc2oc(C(=O)NC3CCS(=O)(=O)C3)cc(=O)c2c1 (stereo unspecified),-4.2,10.0,0.8,2.3,8.0,-3.4,nt
O=C(NCCc1c[nH]c2ccccc12)/C(=C\c1ccco1)NC(=O)c1ccco1,13.9,13.9,3.6,6.0,-3.0,94.2*,3.6
Cc1onc(-c2ccccc2)c1C(=O)N1CCN(C/C=C/c2ccccc2)CC1,12.9,10.2,17.4,13.2,-4.0,19.8,nt
CC(=O)Nc1ccc(-c2cn3ccsc3n2)cc1,-17.5,-14.4,4.0,11.1,-5.1,6.7,nt
COc1ccccc1Nc1ccc([N+](=O)[O-])cc1N,-6.5,35.6,27.1,30.7,11.6,55.3*,40.6*
Cc1ccc(NC(=O)CSc2nnc(C(F)(F)F)n2C)cc1[N+](=O)[O-],-8.6,10.1,2.3,5.3,-0.9,9.3,nt
Cc1cc(N2CCN(C)CC2)ccc1NC(=O)c1cccc(S(=O)(=O)N2CCc3ccccc3C2)c1,21.8,14.2,-1.0,7.8,6.5,5.9,nt
c1ccc2cc(OCc3nc4ccccc4[nH]3)ccc2c1,7.1,22.0,26.9,44.0,13.6,51.6*,29.9
COc1cc2ncnc(NCc3ccc(F)cc3)c2cc1OC,34.6,-2.9,7.6,-3.0,-3.5,29.7,nt
COc1ccc(S(=O)(=O)Nc2ccc(-n3cccc3)cc2)cc1,-9.9,36.7,21.4,24.2,8.5,55.2*,49.7*
O=C(Cn1nc(Cl)nc1Cl)c1ccc2c(c1)OCCO2,28.5,26.0,16.1,5.8,1.4,54.6*,38.2
CCN(CC)c1ccc(NC(=O)c2ccccc2Br)cc1S(=O)(=O)Nc1ccccc1OC,-30.5,13.8,15.3,9.2,4.4,50.4*,86.4*
COc1ccc(NC(=O)c2cc(S(=O)(=O)NCC3COc4ccccc4O3)ccc2F)cc1 (stereo unspecified),8.7,35.4,30.6,9.8,7.2,57.7*,65.1*
CCCn1c(SCC(=O)N2CCN(S(=O)(=O)c3ccc(Cl)cc3)CC2)n[nH]c1=O,-12.8,5.9,2.0,-5.7,3.0,57.9*,0.0
SMILES,PfHsp90 set2,tim10-1 inh,TIM10 inh,NLRP3 yeast inh,SKKanGAS inh,tim23-1 inh,tim23-1 confirm
O=C(/C=C/c1ccccc1)NCCc1c[nH]c2ccccc12,-15.2,-11.1,18.8,13.9,4.9,59.3*,59.6*
CCN(CC)S(=O)(=O)c1cc(C(=O)NC2CCCCC2)ccc1C,24.2,19.8,15.9,-5.7,-6.9,30.5,nt
CCO[C@H]1OC(C(=O)N2CCN(C)CC2)=C[C@@H](C)[C@@H]1CCCO,10.2,-8.6,-1.6,9.7,1.6,-0.5,nt
CCN(CC)c1ccc(/C=C2/C(=O)ON=C2C)cc1,-1.2,31.8,17.5,10.8,0.6,55.8*,60.4*
O=c1oc(-c2ccc([N+](=O)[O-])cc2)nc2ccc(O)cc12,-17.9,21.5,14.5,18.7,-2.3,51.6*,64.8*
Nn1cnnc1N/N=C/c1cc(Br)cc(Br)c1O,-50.4,4.4,39.1,49.8,?,56.8*,60.1*
COc1ccc(OC)c2sc(N3CCN(C(=O)c4ccc([N+](=O)[O-])s4)CC3)nc12,40.9,34.3,-86.8,7.9,2.4,-53.9,nt
COc1ccc(S(=O)(=O)N2CCCCC2)cc1NC(=O)Cc1sc(C)nc1-c1ccc(F)cc1,6.2,1.6,12.0,4.5,7.3,-2.1,nt
CCCCOC(=O)CSc1nc(N)c(C#N)c(-c2ccc(OCC)cc2)c1C#N,-7.5,14.0,5.0,12.2,-1.8,7.2,nt
CCCCn1nc(C(=O)Nc2ccccc2N2CCCC2)c2ccccc2c1=O,-18.1,12.2,11.3,15.4,nt,34.9,nt
Cc1cccc(Cn2cnc3ccccc32)c1,-9.1,18.2,11.5,-2.0,-4.1,4.2,nt
CCOC(=O)N1CCC(n2c(SCC(=O)N3CCCC3)nc3ccccc3c2=O)CC1,nt,24.6,11.2,-1.3,5.2,6.6,nt
O=C(NCCc1ccccc1C(F)(F)F)C1CCC(=O)N(CCCN2CCCC2=O)C1 (stereo unspecified),6.9,-9.4,4.7,0.2,-8.2,-10.4,nt
Cc1nnc(SCC(=O)Nc2cc(S(C)(=O)=O)ccc2Cl)n1Cc1ccccc1,-7.3,-13.2,-14.8,4.2,-2.9,1.1,nt
Cn1c(C=O)c(C#Cc2ccccc2)c2ccccc21,1.4,14.4,20.8,13.9,nt,58.3*,63.0*
NNC(=O)c1oc2nc(-c3ccccc3)cc(-c3ccccc3)c2c1N,12.3,39.2,23.2,11.2,27.2,59.0*,-18.8
CCCN1C(=O)SC(CC(=O)Nc2ccc(C)cc2)C1=O (stereo unspecified),10.6,11.5,-1.0,35.3,1.2,9.5,nt
Cc1ccc(S(=O)(=O)N2C(=O)CCC2C(=O)O/N=C(\N)c2cccc([N+](=O)[O-])c2)cc1 (stereo unspecified),-6.4,0.0,5.7,0.8,1.7,16.1,nt
O=C(NC(=S)Nc1ccc(Cc2ccncc2)cc1)c1ccc(F)cc1,-17.2,-15.3,9.1,11.0,5.4,3.0,nt
CCOC(=O)C1CCN(C(=O)c2cc(COc3ccc(F)cc3F)on2)CC1,nt,36.2,26.1,19.2,-5.0,31.6,nt
CC(=O)Oc1c(C)c(=O)n(C)c2ccccc12,-17.7,2.6,-9.9,-17.7,-11.9,14.3,nt
CCc1nc(NC(=O)Cc2csc(C)n2)sc1C(=O)OC,-5.1,32.7,5.0,1.8,6.9,20.1,nt
O=C1C=C(c2ccc3c(c2)OCCO3)C[C@@H](c2ccc(F)cc2)C1,5.8,22.4,16.8,0.9,nt,51.0*,47.5*
O=c1oc(-c2ccccc2[N+](=O)[O-])nc2ccccc12,10.1,31.7,14.2,0.3,3.3,55.5*,50.5*
